This experiment addresses T1, Methionyl-tRNA synthetase, putative (Leishmania donovani (strain BPK282A1)) (UniProt E9BF75).
T1 sequence (whole entry): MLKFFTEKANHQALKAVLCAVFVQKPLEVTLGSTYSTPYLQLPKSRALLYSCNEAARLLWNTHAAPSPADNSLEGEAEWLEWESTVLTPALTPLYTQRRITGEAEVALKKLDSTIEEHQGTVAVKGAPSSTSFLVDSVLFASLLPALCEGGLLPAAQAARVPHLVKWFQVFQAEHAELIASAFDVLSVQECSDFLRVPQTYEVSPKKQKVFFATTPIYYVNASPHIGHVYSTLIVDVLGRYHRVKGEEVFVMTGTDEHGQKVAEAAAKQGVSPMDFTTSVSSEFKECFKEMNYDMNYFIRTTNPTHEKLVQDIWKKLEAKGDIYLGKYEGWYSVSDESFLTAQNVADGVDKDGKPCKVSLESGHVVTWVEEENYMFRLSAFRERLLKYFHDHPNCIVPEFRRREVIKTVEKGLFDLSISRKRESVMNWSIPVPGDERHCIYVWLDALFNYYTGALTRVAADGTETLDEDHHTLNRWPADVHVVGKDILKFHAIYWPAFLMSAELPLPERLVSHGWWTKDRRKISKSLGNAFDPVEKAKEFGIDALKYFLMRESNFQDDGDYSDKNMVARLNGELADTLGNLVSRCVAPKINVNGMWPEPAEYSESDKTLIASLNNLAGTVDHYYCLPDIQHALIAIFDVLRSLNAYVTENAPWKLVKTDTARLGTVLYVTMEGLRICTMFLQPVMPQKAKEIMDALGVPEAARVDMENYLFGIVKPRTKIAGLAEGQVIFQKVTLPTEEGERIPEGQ
Nature of the experiment: Leishmania donovani Methionine tRNA synthetase (LdMetRS):v7. Dose response assay. The class given is functional. Also on record: conc 80 nM, time 150 minutes.

The results in this text go back to ChEMBL document CHEMBL3988442, “University of Dundee, Small-Polar-MMV Screening Library” (2021).

Some results are limits rather than exact numbers.

Regarding `NS(=O)(=O)c1ccc(Nc2ncccc2S(N)(=O)=O)cc1`, the PXC50 by setting is: (MAX_EFFECT 6.072106262) < 4; (MAX_EFFECT 13.21585903) < 4; (MAX_EFFECT 15.90909091) < 4.
Regarding `NC1CCOc2c(Cl)cc(Cl)cc21` (stereo not drawn), the PXC50 by setting is: (MAX_EFFECT 4.805491991) < 2.7; (MAX_EFFECT 6.273764259) < 3; (MAX_EFFECT 11.76470588) < 2.7; (MAX_EFFECT 23.54211663) < 3.
On to `CN(c1cccc(F)c1)c1nc(NCCO)c2cnn(C)c2n1`, for which the PXC50 reads like this: (MAX_EFFECT 8.142493639) < 4; (MAX_EFFECT 9.649122807) < 4; (MAX_EFFECT 12.83018868) < 4.
For `NS(=O)(=O)c1cccnc1Nc1cc(F)cc(C(F)(F)F)c1`, the PXC50 was < 4 (MAX_EFFECT 3.956834532), < 4 (MAX_EFFECT 8.551068884) and < 4 (MAX_EFFECT 8.583690987).
For the compound `COc1cc(Nc2nc(NCCO)c3cnn(C)c3n2)cc(C(F)(F)F)c1`, the PXC50 by setting is: (MAX_EFFECT 10.13215859) < 4; (MAX_EFFECT 10.95041322) < 4; (MAX_EFFECT 12.18568665) < 4.
For the compound `CNc1cc(-c2cccc(CN)c2)c2cc[nH]c2n1`, the PXC50 (BOTTOM 0.988395417, HILLSLOPE 1.522848712, MAX_EFFECT 89.26174497, TOP 100.0) turned out to be 4.55; the PXC50 (BOTTOM -0.303339397, HILLSLOPE 1.457263574, MAX_EFFECT 90.27777778, TOP 100.0) came out at 4.5; the PXC50 (BOTTOM -1.705392775, HILLSLOPE 1.008817214, MAX_EFFECT 54.59272097, TOP 100.0) is 4.07.
As to `COCCNc1cc(-c2ccccc2CCN)c2cc[nH]c2n1`, the PXC50 by setting is: (BOTTOM -0.0153, HILLSLOPE 1.167622452, MAX_EFFECT 63.88888889, TOP 100.0) 4.2; (MAX_EFFECT 46.30872483) < 4; (MAX_EFFECT 46.96707106) < 4.
In turn, `CN(C)c1nc2c(c(N3CCc4ccccc4C3)n1)CCNC2` displayed a PXC50 (BOTTOM 4.386431105, HILLSLOPE 1.427859325, MAX_EFFECT 80.85808581, TOP 100.0) of 4.37; a PXC50 (BOTTOM 4.719660638, HILLSLOPE 1.487233723, MAX_EFFECT 73.91304348, TOP 100.0) of 4.28; a PXC50 (BOTTOM 4.739489756, HILLSLOPE 1.201717489, MAX_EFFECT 56.63082437, TOP 100.0) of 4.07.
Consider `Cn1ncc2c(NCCO)nc(NCCN3CCOCC3)nc21`, for which the PXC50 is < 4 (MAX_EFFECT 4.109589041), < 4 (MAX_EFFECT 10.0) and < 4 (MAX_EFFECT 11.56069364).
For the compound `CCc1cc(N[C@@H]2CC[C@@H](N)C2)n2nc(C)c(C)c2n1`, the PXC50 reads like this: (BOTTOM 1.026617696, HILLSLOPE 1.297008069, MAX_EFFECT 52.85961872, TOP 100.0) 4.01; (BOTTOM 3.147594101, HILLSLOPE 1.2343555, MAX_EFFECT 68.05555556, TOP 100.0) 4.22; (BOTTOM 4.251586265, HILLSLOPE 1.063316163, MAX_EFFECT 53.69127517, TOP 100.0) 4.06.
With `Cc1nc(CN(C)C(=O)c2ccc(Cn3cnnn3)cc2)cs1`, the PXC50 (MAX_EFFECT 1.360544218) was < 4, the PXC50 (MAX_EFFECT 4.347826087) is < 4 and the PXC50 (MAX_EFFECT 4.72854641) was < 4.
Turning to `Cn1ncc2c(N3CCOCC3)nc(Nc3ccc(F)c(F)c3)nc21`, the PXC50 is 5.29 (BOTTOM 9.319609168, HILLSLOPE 1.297043796, MAX_EFFECT 53.57833656, TOP 67.28849304); < 4 (MAX_EFFECT 10.12396694); < 4 (MAX_EFFECT 42.73127753).
On to `Cn1ncc2c(NCC3CCOC3)nc(Nc3ccc(F)c(F)c3)nc21` (stereo not drawn), for which the PXC50 runs as follows: (BOTTOM 0.0, HILLSLOPE 0.829006149, MAX_EFFECT 88.54961832, TOP 100.0) 4.89; (BOTTOM 5.170404417, HILLSLOPE 0.914601234, MAX_EFFECT 86.40350877, TOP 102.339634) 4.72; (BOTTOM -0.903989981, HILLSLOPE 0.887117975, MAX_EFFECT 86.41509434, TOP 97.82602818) 4.97.
Take `CN(C)c1nc(Nc2ccc(F)c(F)c2)nc2c1cnn2C`: the PXC50 runs as follows: (BOTTOM 0.0, HILLSLOPE 0.943271721, MAX_EFFECT 54.1567696, TOP 49.71942024) 6.12; (BOTTOM 0.0, HILLSLOPE 1.040792015, MAX_EFFECT 59.65665236, TOP 50.11386445) 6.1; (BOTTOM 0.0, HILLSLOPE 1.064354186, MAX_EFFECT 50.0967118, TOP 49.52260288) 6.2.
`c1ccc(C2CCCN(c3cncc(-n4cccn4)n3)CC2)cc1` (stereo not drawn): the PXC50 is 4.15 (BOTTOM 2.059841181, HILLSLOPE 1.067052754, MAX_EFFECT 60.46065259, TOP 100.0); 4.01 (BOTTOM 3.016481369, HILLSLOPE 1.023719455, MAX_EFFECT 53.04659498, TOP 100.0); 4.01 (BOTTOM -1.1240017, HILLSLOPE 1.127395441, MAX_EFFECT 50.23923445, TOP 100.0); < 4 (MAX_EFFECT 41.25412541); < 4 (MAX_EFFECT 41.30434783).
